# Measured values reported in PubChem BioAssay (EPA / NIEHS).
# Records with an inconclusive call do not appear. Where a structure was tested more than once in an assay, its records may differ in their call. Active and inactive are the calls of the source. Rule for the calls, unless noted: active = hit-call score of the fitted dose curve at least 0.9, where 1 is the maximum; inactive = score below 0.9.
# Tests used:
# [1] = CCTE_Shafer_MEA_dev_per_network_spike_spike_percent: CCTE's Neural Network Formation Assay for Percent of Spikes in a Network Spike, Shafer Lab (AID 2284054)
# Method in brief: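 Rat primary cortical neurons were grown on 48-well MEA plates (16 electrodes/well), exposed from plating day 0 through day 12, with treatment renewed on DIV 5 and 9. Percent of spikes within 0.05 s network-spike peaks was measured, summarised as AUC across days 5, 7, 9, 12.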
# [2] = UKN5_HCS_SBAD2_cell_viability: Viability Assessment in the University of Konstanz (UKN) Leist Lab Neurite Outgrowth Assay in human iPSC-derived immature Dorsal Root Ganglia Neurons (UKN5) (AID 2284056)
# Method in brief: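 iPSC-derived immature peripheral neurons (SBAD2) seeded on Matrigel with CHIR99021, SU5402 and DAPT, dosed 1 h later for 24 h. Viability from Hoechst H-33342 and calcein-AM live staining, high-content imaging; bidirectional fit versus DMSO.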
# [3] = CCTE_Shafer_MEA_dev_LDH: CCTE's Lactate Dehydrogenase Assay for Cytotoxicity in the Neural Network Formation Assay, Shafer Lab (AID 2284068; active = hit-call score of the fitted dose curve at least 0.9, where 1 is the maximum;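 note: exposure for twelve days from plating with re-dosing on DIV 5 and 9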)
# Method in brief: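 Primary rat cortical neurons were plated on PEI/laminin MEA plates and exposed from day 0 for twelve days, with compound renewed at DIV 5 and 9. Cytotoxicity was determined by spectrophotometric LDH assay relative to DMSO.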
# [4] = UKN5_HCS_SBAD2_neurite_outgrowth: University of Konstanz (UKN) Leist Lab Neurite Outgrowth Assay in human iPSC-derived immature Dorsal Root Ganglia Neurons (UKN5) (AID 2284070); details: actives raise or lower the signal
# Method in brief: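 Human iPSC-derived immature DRG neurons (SBAD2) on Matrigel with CHIR99021 (1.5 uM), SU5402 (5 uM), DAPT (5 uM); compounds added 1 h post-seeding for 24 h. Calcein-AM neurite area imaged; bidirectional fit vs DMSO.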
# [5] = CCTE_Shafer_MEA_dev_AB: CCTE's Alamar Blue Assay for Cytotoxicity in the Neural Network Formation Assay, Shafer Lab (AID 2284083; active = hit-call score of the fitted dose curve at least 0.9, where 1 is the maximum;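 note: twelve days of exposure from plating with re-dosing on DIV 5 and 9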)
# Method in brief: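 Primary rat cortical neurons on PEI-coated 48-well MEA plates, 1.5 x 10^5 cells/well in laminin drop; compound exposure from day 0 of plating for twelve days, renewed at medium changes on DIV 5 and 9. Viability read as resazurin reduction by fluorescence, relative to DMSO.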
# [6] = CCTE_Shafer_MEA_dev_mutual_information_norm: CCTE's Neural Network Formation Assay for Mutual Information Normalization, Shafer Lab (AID 2284091);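 for AC50: mutual information between electrodes summarised as area under curve across four recording days; potency is for a decrease in mutual information relative to DMSO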
# Method in brief: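 Primary rat cortical neurons on PEI-coated 48-well MEA plates, 1.5 x 10^5 cells/well, exposed from day 0 through day 12 with re-dosing at DIV 5 and 9. Mutual information between electrodes recorded days 5, 7, 9, 12; trapezoidal AUC, loss-of-signal fit versus DMSO.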
# [7] = CCTE_Shafer_MEA_dev_correlation_coefficient_mean: CCTE's Neural Network Formation Assay for Mean Correlation Coefficient, Shafer Lab (AID 2284093);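 for AC50: well mean pairwise spike train correlation integrated as AUC over recording days 5 to 12; potency fitted for loss of correlation relative to DMSO vehicle wells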
# Method in brief: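 Spontaneous activity recorded on days 5, 7, 9 and 12 post-plating; pairwise spike correlations are averaged across active electrodes and collapsed to an area-under-curve. Rat cortical cultures are dosed from plating through 12 days, with compound renewed at media changes.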
# [8] = UKN2_HCS_IMR90_neural_migration: University of Konstanz (UKN) Leist Lab Neural Crest Cell Migration Assay in human induced IMR90 Pluripotent Stem Cells (UKN2) (AID 2284204); details: actives raise or lower the signal
# Method in brief: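 iPSC-derived IMR90 neural crest cells seeded around stoppers on PLO/laminin/fibronectin; migration started in N2-S medium with EGF/FGF, compounds added after 24 h for 24 h. Migration into cell-free area imaged after calcein-AM/Hoechst staining; bidirectional fit versus DMSO.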
# [9] = IUF_NPC1b_proliferation_BrdU_72hr: Leibniz Research Institute for Environmental Medicine (IUF) 72-hour Neural Progenitor Cell Bromodeoxyuridine (BrdU) Proliferation Assay (NPC1b) (AID 2284207)
# Method in brief: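 BrdU luminescence ELISA quantified DNA synthesis over the last 16 h of a 72 h exposure, fitted against DMSO. Primary hNPC spheres from gestational week 16-19 cortex grown with EGF/FGF at 37C, pH 7.2-7.6.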
# [10] = IUF_NPC1a_proliferation_area_72hr: Leibniz Research Institute for Environmental Medicine (IUF) 72-hour Neural Progenitor Cell Proliferation Area Assay (NPC1a) (AID 2284208)
# Method in brief: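 Single 0.25–0.35 mm human fetal neural progenitor spheres in proliferation medium with EGF and FGF, exposed 72 h from plating without renewal at 37C, pH 7.2-7.6. Sphere area growth measured by automated phase-contrast imaging, relative to DMSO.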
# [11] = IUF_NPC1_viability_72hr: Viability Assessment at 72 hours in the Leibniz Research Institute for Environmental Medicine (IUF) Neural Progenitor Cell Proliferation Assay (NPC1) (AID 2284209)
# Method in brief: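 Human fetal-cortex neural progenitor spheres (0.25–0.35 mm, one per well) grown in EGF/FGF proliferation medium at 37C, pH 7.2-7.6, exposed 72 h without renewal; viability read as alamar blue resazurin-to-resorufin fluorescence relative to DMSO.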
# [12] = UKN2_HCS_IMR90_cell_viability: Viability Assessment in the University of Konstanz (UKN) Leist Lab Neural Crest Cell Migration Assay in human induced IMR90 Pluripotent Stem Cells (UKN2) (AID 2284233);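 note: viability of neural crest cells differentiated from IMR90 iPSC measured by calcein-AM fluorescence imaging; cells exposed to compound for 24 h after a 24 h migration phase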
# Method in brief: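 Neural crest cells derived from IMR90 iPSC migrate into a stopper-free zone for 24 h in EGF/FGF medium, then are exposed to compound for 24 h. Viability assessed by calcein-AM and Hoechst staining with high-content imaging, fitted bidirectionally versus DMSO.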
# [13] = IUF_NPC2c_oligodendrocyte_migration_120hr: Leibniz Research Institute for Environmental Medicine (IUF) 120-hour Neural Progenitor Cell Migration Assay for Oligodendrocyte Migration (NPC2c) (AID 2284297);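 note: O4-positive oligodendrocyte migration distance divided by radial glia migration distance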
# Method in brief: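 Human fetal neural progenitor spheres (0.3 mm) are plated on poly-D-lysine/laminin in N2 differentiation medium and exposed for 120 h, with half-medium renewal at day 3. Oligodendrocyte (O4+) migration distance comes from ICC imaging, normalised to radial glia migration.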
# [14] = IUF_NPC2a_radial_glia_migration_120hr: Leibniz Research Institute for Environmental Medicine (IUF) 120-hour Neural Progenitor Cell Migration Assay for Radial Glia Migration (NPC2a) (AID 2284298)
# Method in brief: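 Human fetal-cortex neural progenitor spheres (0.3 mm) plated on poly-D-lysine/laminin in N2 differentiation medium, exposed 120 h at 37C with half-medium renewal at day 3. Radial glia migration distance (um) measured from Hoechst-stained nuclei images; DMSO baseline.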
# [15] = IUF_NPC2a_radial_glia_migration_72hr: Leibniz Research Institute for Environmental Medicine (IUF) 72-hour Neural Progenitor Cell Migration Assay for Radial Glia Migration (NPC2a) (AID 2284299)
# Method in brief: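 Human fetal cortex (GW 16-19) neural progenitor spheres, 0.3 mm, plated on poly-D-lysine/laminin in N2 differentiation medium with compound from day 0. Radial glia migration distance (um, sphere core edge to migration edge) measured manually in four directions on 72 h brightfield images; well mean used.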
# [16] = IUF_NPC2b_neuronal_migration_120hr: Leibniz Research Institute for Environmental Medicine (IUF) 120-hour Neural Progenitor Cell Migration Assay for Neuron Migration (NPC2b) (AID 2284300)
# Method in brief: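 0.3 mm hNPC spheres on poly-D-lysine/laminin in N2 differentiation medium exposed 120 h, half-medium refresh day 3; 7 concentrations, DMSO max 0.1%. Neuron (TUBB3) distance from sphere core by ICC imaging, normalised to radial glia migration.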
# [17] = IUF_NPC3_neuronal_differentiation_120hr: Leibniz Research Institute for Environmental Medicine (IUF) 120-hour Neuronal Differentiation Assay (NPC3) (AID 2284301)
# Method in brief: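 Human fetal (GW 16-19) neural progenitor spheres (0.3 mm) plated on poly-D-lysine/laminin in N2 differentiation medium, exposed 120 h at 37C with half-medium renewal day 3; 7 concentrations. TUBB3+ cells as % of Hoechst nuclei, CNN-identified; DMSO baseline.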
# [18] = IUF_NPC4_neurite_length_120hr: Leibniz Research Institute for Environmental Medicine (IUF) 120-hour Neuronal Morphology Assay for Neurite Length (NPC4) (AID 2284302)
# Method in brief: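 Human fetal neural progenitor spheres (0.3 mm) plated on poly-D-lysine/laminin in N2 differentiation medium, exposed from day 0 for 120 h with half-medium refresh at day 3, 37C. Mean neurite length (um) of TUBB3-positive neurons from skeletonized immunostaining images; DMSO ≤0.1%.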
# [19] = IUF_NPC2-5_cytotoxicity_72hr: Cytotoxicity Assessment at 72 hours in the Leibniz Research Institute for Environmental Medicine (IUF) Neural Progenitor Cell Migration and Differentiation Assay for Cytotoxicity (NPC2-5) (AID 2284306; active = hit-call score of the fitted dose curve at least 0.9, where 1 is the maximum;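 note: LDH release into supernatant measured by resorufin fluorescence marking membrane damage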)
# Method in brief: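 Human fetal primary neural progenitor spheres (0.3 mm) plated on poly-D-lysine/laminin in N2 differentiation medium, exposed from day 0 at 37C. LDH-dependent resazurin-to-resorufin fluorescence in supernatant at 72 h; 7 concentrations, DMSO at most 0.1%.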
# [20] = IUF_NPC2-5_cytotoxicity_120hr: Cytotoxicity Assessment at 120 hours in the Leibniz Research Institute for Environmental Medicine (IUF) Neural Progenitor Cell Migration and Differentiation Assay (NPC2-5) (AID 2284307; active = hit-call score of the fitted dose curve at least 0.9, where 1 is the maximum)
# Method in brief: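 Human fetal (GW 16-19) neural progenitor spheres (0.3 mm) plated on poly-D-lysine/laminin in N2 differentiation medium, exposed 120 h with half-medium renewal at day 3; 7 concentrations plus solvent control, DMSO ≤0.1%. LDH release in supernatant read by resorufin fluorescence.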
# [21] = IUF_NPC2-5_cell_number_120hr: Cell Number Assessment at 120 hours in the Leibniz Research Institute for Environmental Medicine (IUF) Neural Progenitor Cell Migration and Differentiation Assay (NPC2-5) (AID 2284308);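 note: count of Hoechst-stained nuclei in migration zone around plated human neural progenitor spheres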
# Method in brief: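 Human fetal neural progenitor spheres (0.3 mm) plated on poly-D-lysine/laminin in N2 differentiation medium, exposed five days across 7 concentrations with half-medium refresh at day 3. Hoechst-positive nuclei counted in migration area at 120 h, relative to DMSO.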
# [22] = IUF_NPC2-5_viability_120hr: Viability Assessment at 120 hours in the Leibniz Research Institute for Environmental Medicine (IUF) Neural Progenitor Cell Migration and Differentiation Assay (NPC2-5) (AID 2284312)
# Method in brief: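 Human fetal neural progenitor spheres (0.3 mm) plated on poly-D-lysine/laminin in N2 differentiation medium, exposed 120 h with half-medium refresh at day 3. Viability by alamar blue resazurin fluorescence; 7 concentrations, DMSO max 0.1%.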
# [23] = IUF_NPC1_cytotoxicity_72hr: Cytotoxicity Assessment at 72 hours in the Leibniz Research Institute for Environmental Medicine (IUF) Neural Progenitor Cell Proliferation Assay (NPC1) (AID 2284332; active = hit-call score of the fitted dose curve at least 0.9, where 1 is the maximum;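 note: rising LDH signal means more cytotoxicity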)
# Method in brief: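 Single human fetal cortex neural progenitor spheres (GW 16-19, 0.25-0.35 mm) in EGF/FGF proliferation medium were exposed to compound for 72 h at 37C without renewal. Medium LDH release was read as resorufin fluorescence and fitted as gain-of-signal.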
smiles,measurement,setting,value
C/C(=C/C=C/[C@@H](C)C(=O)O)[C@H]1CN[C@H](C(=O)O)[C@H]1CC(=O)O,AC50,[1],2.33 µM (active)
same,outcome,[1],inactive
same,outcome,[2],inactive
same,AC50,[3],6.75 µM (active)
same,outcome,[4],inactive
same,outcome,[5],inactive
same,AC50,[6],0.0507 µM (active)
same,outcome,[6],inactive
same,AC50,[7],1.56 µM (active)
same,outcome,[7],inactive
same,outcome,[8],inactive
same,outcome,[9],inactive
same,outcome,[10],inactive
same,outcome,[11],inactive
same,outcome,[12],inactive
same,outcome,[13],inactive
same,outcome,[14],inactive
same,outcome,[15],inactive
same,outcome,[16],inactive
same,outcome,[17],inactive
same,AC50,[18],0.0406 µM (active)
same,outcome,[19],inactive
same,outcome,[20],inactive
same,outcome,[21],inactive
same,outcome,[22],inactive
same,outcome,[23],inactive
